Where “and” joins values, the source holds several entries; their conditions need not be identical. Equal entries are not always repeated. Screen size: about 5,500 compounds; about 2,000 (36%) were called active. About 18% were inconclusive and are not listed. Rule as the data show it: active = normalized growth mostly below about 0.91 (no sharp cut-off); inconclusive = no clear call, values can overlap the other calls; inactive = mostly above about 0.92. Some of the results follow.
Experiment: chemical genetic growth profiling, strain panel (AID 1159580);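 also: tested at 20 µM; growth read once vehicle control cultures reached saturation at 30 °C; 1 = growth at the plate median or of vehicle wells; lower values mean less growth of the strain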
Conditions: S. cerevisiae deletion strains, growth OD

Measured: normalized growth

CCC[C@@H]1C[C@@H](C(=O)N[C@H]([C@H]2O[C@H](SC)[C@H](O)[C@@H](O)[C@H]2O)[C@H](C)O)N(C)C1
inactive: locus YAL021C, strain ccr4, hits give low values 0.981 | locus YAL026C, strain drs2, hits give low values 0.99 | locus YAL030W, strain snc1, hits give low values 0.984 | locus YBL061C, strain skt5, hits give low values 0.981 | locus YBR009C, strain hhf1, hits give low values 1.01 | locus YBR021W, strain FUR4, hits give low values 1.01 | locus YBR023C, strain chs3, hits give low values 0.977 | locus YBR171W, strain sec66, hits give low values 0.962 | locus YBR229C, strain ROT2, hits give low values 0.991 | locus YBR231C, strain swc5, hits give low values 0.981 | locus YBR279W, strain paf1, hits give low values 0.985 | locus YCL011C, strain gbp2, hits give low values 0.997 | locus YCL016C, strain dcc1, hits give low values 1.03 | locus YCL029C, strain bik1, hits give low values 0.996 | locus YCL061C, strain MRC1, hits give low values 0.969 | locus YCL069W, strain vba3, hits give low values 0.971 | locus YCR088W, strain abp1, hits give low values 0.973 | locus YDL005C, strain med2, hits give low values 0.979 | locus YDL035C, strain GPR1, hits give low values 1.02 | locus YDL040C, strain nat1, hits give low values 0.975 | locus YDL074C, strain BRE1, hits give low values 1.03 | locus YDL101C, strain DUN1, hits give low values 0.983 | locus YDL134C, strain PPH21, hits give low values 1 | locus YDL185W, strain tfp1, hits give low values 0.979 | locus YDL192W, strain arf1, hits give low values 0.98 | locus YDR001C, strain nth1, hits give low values 0.958 | locus YDR069C, strain doa4, hits give low values 0.965 | locus YDR101C, strain arx1, hits give low values 1.01 | locus YDR137W, strain rgp1, hits give low values 0.983 | locus YDR150W, strain NUM1, hits give low values 1 | locus YDR159W, strain sac3, hits give low values 1.01 | locus YDR162C, strain NBP2, hits give low values 1.01 | locus YDR195W, strain ref2 0.922 | locus YDR297W, strain sur2, hits give low values 0.975 | locus YDR318W, strain mcm21, hits give low values 0.989 | locus YDR334W, strain swr1, hits give low values 0.929 | locus YDR335W, strain msn5, hits give low values 0.974 | locus YDR388W, hits give low values 0.992 | locus YDR392W, strain spt3, hits give low values 1.04 | locus YDR502C, strain sam2, hits give low values 0.991 | locus YEL003W, strain gim4, hits give low values 0.952 | locus YEL037C, strain rad23, hits give low values 0.983 | locus YEL061C, strain CIN8 (second series), hits give low values 0.962 | locus YEL061C, strain CIN8, hits give low values 1.01 | locus YER015W, strain faa2, hits give low values 1.01 | locus YER016W, strain bim1, hits give low values 0.987 | locus YER110C, hits give low values 0.983 | locus YER111C, strain swi4, hits give low values 0.98 | locus YER155C, strain BEM2 (second series), hits give low values 0.986 | locus YER155C, strain BEM2, hits give low values 0.975 | locus YER167W, strain BCK2, hits give low values 1.02 | locus YFR010W, strain ubp6, hits give low values 0.974 | locus YGL078C, strain dbp3, hits give low values 0.981 | locus YGL086W, strain mad1, hits give low values 1 | locus YGL167C, strain pmr1, hits give low values 0.959 | locus YGL173C, strain kem1, hits give low values 0.973 | locus YGL227W, strain vid30, hits give low values 0.978 | locus YGL240W, strain doc1, hits give low values 0.958 | locus YGL248W, strain PDE1, hits give low values 0.986 | locus YGL253W, strain hxk2, hits give low values 0.992 | locus YGR078C, strain PAC10, hits give low values 0.993 | locus YGR135W, strain pre9, hits give low values 0.955 | locus YGR252W, strain gcn5, hits give low values 0.943 | locus YHR013C, strain ard1, hits give low values 0.993 | locus YHR027C, strain rpn1, hits give low values 0.981 | locus YHR030C, strain SLT2, hits give low values 1.01 | locus YHR079C, strain IRE1 (second series), hits give low values 0.998 | locus YHR079C, strain IRE1, hits give low values 1.03 | locus YHR094C, strain hxt1, hits give low values 0.998 | locus YHR129C, strain ARP1, hits give low values 0.981 | locus YHR142W, strain chs7, hits give low values 0.995 | locus YHR200W, strain rpn10, hits give low values 0.993 | locus YIL066C, strain RNR3, hits give low values 0.991 | locus YIL073C, strain SPO22, hits give low values 1 | locus YIL125W, strain kgd1, hits give low values 0.985 | locus YIR030C, strain dcg1, hits give low values 0.99 | locus YJL092W, strain hpr5, hits give low values 0.977 | locus YJL095W, strain BCK1 (second series), hits give low values 0.978 | locus YJL095W, strain BCK1, hits give low values 0.98 and 1.02 | locus YJL115W, strain asf1, hits give low values 0.977 | locus YJL129C, strain trk1, hits give low values 0.984 | locus YJL134W, strain LCB3, hits give low values 0.998 | locus YJL154C, strain vps35, hits give low values 0.969 | locus YJL164C, strain tpk1, hits give low values 1.01 | locus YJL166W, strain qcr8, hits give low values 0.934 | locus YJL168C, strain set2, hits give low values 0.992 | locus YJL187C, strain SWE1 (second series), hits give low values 0.984 | locus YJR043C, strain POL32, hits give low values 1.01

Reference: PubChem BioAssay AID1159580 (chemical genetic matrix, 2015)
